Among the data in PubChem BioAssay are growth inhibition, inhibition and outcome values, retold here.

Test [1] can be described thus: antimalarial activity against Dd2 strain (AID 2302;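 active = growth inhibition above 50% at the single 2 µM test dose, taken to imply half-maximal potency below 2 µM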;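 also: 0% = DMSO untreated growth and 100% = chloroquine plus artemisinin killed control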). To be noted: P. falciparum Dd2 in RBCs, LDH growth readout, 72 h; at 2 µM; stronger effect = higher value.
The nature of test [2]: human hepatoma cell viability loss – ATP luminescence, cytotoxicity control for P. falciparum antimalarial project, primary screen (AID 2303;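 active = inhibition above 50%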;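 also: 0% = DMSO wells and 100% = digitonin-killed cells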). The note with it: HepG2 viability, 24-48 h, at 10 µM, stronger effect = higher value.
Test [3] addresses L-lactate dehydrogenase (Plasmodium falciparum (isolate CDC / Honduras)) (UniProt Q27743). Nature of the test: PfLDH activity inhibition – cell lysate, 3D7 strain, counter-screen for P. falciparum growth inhibition project (AID 2304).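 Also: 0% = vehicle and 100% = reference inhibitor.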 The note with it: P. falciparum 3D7 crude extract, LDH APAD/NBT absorbance; at 2 µM; stronger effect = higher value. For orientation: A counterscreen serves to expose hits that act by an unwanted route or on another target.

Test [4] in a line: inhibition of 3D7 malaria parasite growth – strain 3D7 (AID 2306).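 Also: 0% = DMSO wells and 100% = chloroquine plus artemisinin control wells.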 The note with it: P. falciparum 3D7 erythrocytic growth, LDH absorbance, 72 h; at 2 µM; stronger effect = higher value.
Test [5] deals with Calcium-dependent protein kinase 1 (Plasmodium falciparum (isolate 3D7)) (UniProt P62344). As to the kind of experiment: PfCDPK1 kinase inhibitors, biochemical, TCAMS library (AID 1159585; cut-off not given, nearly all actives have IC50 up to about 0.98 µM;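 also: inhibitors leave more ATP so luminescence rises with inhibition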). The note with it: recombinant PfCDPK1, Kinase-Glo ATP depletion luminescence. A general note: Kinase-Glo reads ATP consumption through a luciferase reaction.
Test [6] concerns the target Plasmodium falciparum protein kinase 6 (PK6, PF3D7_1337100) (UniProt Q8IDW1). As to the kind of experiment: PfPK6 kinase inhibitors, biochemical, TCAMS library (AID 1159586). The note with it: recombinant PfPK6, Kinase-Glo ATP depletion luminescence.
Test [7] has as its target Protein kinase 7 (PK7), Plasmodium falciparum 3D7 (PF3D7_0213400) (UniProt Q7YTF7). Nature of the test: inhibition of Plasmodium PK7 catalytic activity – biochemical, TCAMS antimalarial set, Kinase-Glo luminescence (AID 1159587). To be noted: recombinant PfPK7, Kinase-Glo ATP depletion luminescence.
Test [8] addresses Calcium-dependent protein kinase 4 (Plasmodium falciparum (isolate 3D7)) (UniProt Q8IBS5). As to the kind of experiment: PfCDPK4 kinase inhibitors, biochemical, TCAMS library (AID 1159588; cut-off not given, nearly all actives have IC50 up to about 0.91 µM). To be noted: recombinant PfCDPK4, Kinase-Glo ATP depletion luminescence.

The term inhibition denotes the relative decrease from the control value, in per cent.

Unmarked numbers belong to inactive results. For some assays here: Potency and affinity values are given separately. Active and inactive are the calls of the source. Unless noted, no rule for the calls is given here.

Sequence of Protein kinase 7 (PK7), Plasmodium falciparum 3D7 (PF3D7_0213400) (Q7YTF7 1-343): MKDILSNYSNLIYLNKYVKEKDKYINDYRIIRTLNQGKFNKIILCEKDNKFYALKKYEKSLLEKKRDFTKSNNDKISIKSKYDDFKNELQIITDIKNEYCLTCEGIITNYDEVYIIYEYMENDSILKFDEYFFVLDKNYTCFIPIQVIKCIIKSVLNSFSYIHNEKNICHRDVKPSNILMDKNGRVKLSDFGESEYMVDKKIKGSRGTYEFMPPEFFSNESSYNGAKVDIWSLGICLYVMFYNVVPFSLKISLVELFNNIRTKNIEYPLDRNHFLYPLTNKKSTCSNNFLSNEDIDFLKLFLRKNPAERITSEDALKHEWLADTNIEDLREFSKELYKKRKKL
Sequence of L-lactate dehydrogenase (Plasmodium falciparum (isolate CDC / Honduras)) (Q27743 whole entry, looked up): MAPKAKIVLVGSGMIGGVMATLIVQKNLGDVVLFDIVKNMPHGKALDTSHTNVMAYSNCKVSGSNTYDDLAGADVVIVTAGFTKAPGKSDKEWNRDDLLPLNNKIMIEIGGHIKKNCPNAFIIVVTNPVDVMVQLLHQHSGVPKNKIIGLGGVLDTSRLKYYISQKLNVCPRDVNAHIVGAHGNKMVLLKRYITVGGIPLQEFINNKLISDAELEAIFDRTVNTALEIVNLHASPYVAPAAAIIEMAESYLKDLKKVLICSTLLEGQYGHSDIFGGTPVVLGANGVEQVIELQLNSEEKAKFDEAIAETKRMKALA
Sequence of Plasmodium falciparum protein kinase 6 (PK6, PF3D7_1337100) (Q8IDW1 1-305): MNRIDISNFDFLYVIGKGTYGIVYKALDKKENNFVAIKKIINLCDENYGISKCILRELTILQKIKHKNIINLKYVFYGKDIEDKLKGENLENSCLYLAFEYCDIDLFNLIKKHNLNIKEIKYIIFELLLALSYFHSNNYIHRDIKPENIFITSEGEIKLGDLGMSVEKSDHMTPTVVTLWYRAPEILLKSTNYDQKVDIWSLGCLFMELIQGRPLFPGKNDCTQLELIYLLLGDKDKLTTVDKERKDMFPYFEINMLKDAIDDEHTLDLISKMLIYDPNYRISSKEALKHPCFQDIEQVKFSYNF
Sequence of Calcium-dependent protein kinase 4 (Plasmodium falciparum (isolate 3D7)) (Q8IBS5 whole entry, looked up): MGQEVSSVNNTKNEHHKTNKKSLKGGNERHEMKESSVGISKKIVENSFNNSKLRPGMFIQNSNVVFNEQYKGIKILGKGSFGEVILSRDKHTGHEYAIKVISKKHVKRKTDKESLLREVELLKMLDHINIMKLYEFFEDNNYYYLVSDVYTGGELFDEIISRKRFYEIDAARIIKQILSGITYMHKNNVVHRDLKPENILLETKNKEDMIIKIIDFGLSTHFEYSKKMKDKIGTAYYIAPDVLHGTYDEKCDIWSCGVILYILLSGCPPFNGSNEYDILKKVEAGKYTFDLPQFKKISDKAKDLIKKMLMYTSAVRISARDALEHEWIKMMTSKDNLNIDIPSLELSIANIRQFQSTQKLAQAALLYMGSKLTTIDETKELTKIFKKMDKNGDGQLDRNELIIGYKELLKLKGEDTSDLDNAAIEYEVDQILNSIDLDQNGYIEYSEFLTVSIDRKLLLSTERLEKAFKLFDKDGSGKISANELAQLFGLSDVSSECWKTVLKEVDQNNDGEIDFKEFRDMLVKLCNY
Sequence of Calcium-dependent protein kinase 1 (Plasmodium falciparum (isolate 3D7)) (P62344 whole entry, looked up): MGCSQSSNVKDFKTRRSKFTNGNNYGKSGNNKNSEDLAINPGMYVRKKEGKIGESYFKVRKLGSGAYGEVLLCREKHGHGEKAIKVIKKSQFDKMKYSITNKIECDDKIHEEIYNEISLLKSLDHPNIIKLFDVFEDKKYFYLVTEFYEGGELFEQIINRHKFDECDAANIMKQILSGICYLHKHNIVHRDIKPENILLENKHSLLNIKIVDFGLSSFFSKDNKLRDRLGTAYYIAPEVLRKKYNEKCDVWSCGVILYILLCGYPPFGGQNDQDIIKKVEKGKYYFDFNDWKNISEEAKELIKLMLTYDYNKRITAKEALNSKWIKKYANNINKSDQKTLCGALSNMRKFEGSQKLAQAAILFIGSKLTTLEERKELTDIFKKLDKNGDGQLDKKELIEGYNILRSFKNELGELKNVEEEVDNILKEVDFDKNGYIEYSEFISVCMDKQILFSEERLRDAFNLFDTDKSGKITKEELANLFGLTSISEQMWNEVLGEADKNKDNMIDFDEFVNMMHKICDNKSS

As for `O=C(Nc1ccc2c(c1)CN(Cc1ccc(N3CCCC3)o1)CCC2)c1cncs1`, the growth inhibition is 37% in test [1] and 84% (active) in test [4]. The inhibition in test [2] was 15%; in test [3], -2%. Besides, the result in test [5], in test [6], in test [7] and in test [8] was inactive.

As for `CNC(=O)/C=C/c1cc(NC(=O)Nc2cc(C)nc3c(F)cccc23)ccc1OC`, the growth inhibition in test [1] was 70% (active); in test [4] it was 98% (active). The inhibition is -3% in test [2] and 2% in test [3]. For the same molecule, the outcome in test [5], in test [6], in test [7] and in test [8] was inactive.

Consider `Cn1nc(C(F)(F)F)c(-c2ccc(F)cc2)c1NC(=O)Nc1ccccc1`, for which the growth inhibition in test [1] was 99% (active); in test [4] it was 101% (active). Moreover, the inhibition was 3% in test [2] and 6% in test [3]. In addition, the outcome in test [5], in test [6], in test [7] and in test [8] was inactive.

Regarding `CCN1CCN(c2ccc(Nc3c4ccccc4nc4ccccc34)cc2)CC1`, the growth inhibition in test [1] is 100% (active); in test [4], 99% (active). In addition, the figures for the inhibition in test [2] and in test [3] were 24% and -2%, respectively. Moreover, the outcome in test [5], in test [6], in test [7] and in test [8] was inactive.

For the molecule `CCC(C)c1ccc(-n2c(Nc3ccccc3)nc3cc(S(N)(=O)=O)ccc32)cc1` (configuration not stated), the values for the growth inhibition in test [1] and in test [4] were 28% and 88% (active), respectively. For the same molecule, the figures for the inhibition in test [2] and in test [3] were 0% and 4%, respectively. Further, the result in test [5], in test [6], in test [7] and in test [8] was inactive.

For the molecule `Cn1ccnc1-c1nc2ccccn2c1NCC(=O)Nc1ccccc1N1CCCCC1`, the figures for the growth inhibition in test [1] and in test [4] were 57% (active) and 85% (active), respectively. For the same molecule, the inhibition in test [2] is 16%; in test [3] it was -7%. Further, the outcome in test [5], in test [6], in test [7] and in test [8] was inactive.

Take `Cc1cccc2[nH]c(-c3ccc(-c4ccc(NC(=O)NCc5ccc(F)cc5)cc4)cc3)nc12`: the growth inhibition in test [1] is 99% (active); in test [4], 100% (active). Besides, the inhibition in test [2] was 70% (active); in test [3] it was -3%. In addition, the outcome in test [5], in test [6], in test [7] and in test [8] was inactive.

On to `CC(=O)N1N=C(c2[nH]c3ccc(Br)cc3c2C)OC1c1ccccc1` (configuration not stated), for which the growth inhibition in test [1] is 68% (active); in test [4] it was 86% (active). Also, the inhibition in test [2] is 8%; in test [3], 0%. In addition, the result in test [5], in test [6], in test [7] and in test [8] was inactive.

As to `COc1ccc2nccc([C@@H](O)CN3CCC(NCc4ccc5nsnc5c4)CC3)c2c1`, the growth inhibition was 64% (active) in test [1] and 95% (active) in test [4]. Further, the inhibition in test [2] was 12%; in test [3], 3%. Also, the result in test [5], in test [6], in test [7] and in test [8] was inactive.

As to `O=C(NCc1cccc2ccccc12)c1ccc(CNC2CCN(Cc3ccccc3)CC2)cc1`, the growth inhibition is 88% (active) in test [1] and 101% (active) in test [4]. In addition, the inhibition in test [2] was 15%; in test [3], 5%. The result in test [5], in test [6], in test [7] and in test [8] was inactive.

In the case of `O[C@@H](c1ccccc1)[C@@H]1CN(Cc2ccccc2)CC[C@@]1(O)c1ccccc1`, the growth inhibition in test [1] was 82% (active); in test [4] it was 91% (active). Further, the inhibition in test [2] was 4%; in test [3] it was -2%. The result in test [5], in test [6], in test [7] and in test [8] was inactive.

`NC(=O)c1ccsc1NC(=O)CNC(c1ccccc1)c1ccc(Cl)cc1` (configuration not stated): the growth inhibition in test [1] was 89% (active); in test [4] it was 83% (active). Moreover, the inhibition is 25% in test [2] and -3% in test [3]. The result in test [5], in test [6], in test [7] and in test [8] was inactive.

In the case of `O=c1cc(NCCCNCc2cccc(OC(F)(F)F)c2)[nH]c2ccccc12`, the figures for the growth inhibition in test [1] and in test [4] were 72% (active) and 97% (active), respectively. The inhibition in test [2] is -4%; in test [3], -1%. The outcome in test [5], in test [6], in test [7] and in test [8] was inactive.

On to `CO/C(=C\C=C/c1cc2cc(Cl)c(Cl)cc2[nH]1)C(=O)NC1CC(C)(C)N(C)C(C)(C)C1`, for which the growth inhibition in test [1] is 34%; in test [4], 93% (active). Besides, the inhibition in test [2] is 65% (active); in test [3], -1%. The outcome in test [5], in test [6], in test [7] and in test [8] was inactive.

Turning to `CCNc1cc(C(=O)N[C@@H](Cc2ccccc2)[C@H](O)CNCc2cc(OC)cc(OC)c2)cc(N2CCCS2(=O)=O)c1`, the growth inhibition in test [1] is 86% (active); in test [4], 99% (active). Besides, the inhibition was -4% in test [2] and -2% in test [3]. In addition, the outcome in test [5], in test [6], in test [7] and in test [8] was inactive.

Regarding `CC(C)CNCc1cccc(-c2ccccc2CNC2CCN(Cc3ccccc3)CC2)c1`, the growth inhibition in test [1] is 39%; in test [4], 100% (active). In addition, the inhibition was 25% in test [2] and -6% in test [3]. The outcome in test [5], in test [6], in test [7] and in test [8] was inactive.

As to `COc1cc2nc(N3CCC(CCCC4CCNCC4)CC3)nc(NCc3ccccn3)c2cc1OC`, the growth inhibition in test [1] was 6%; in test [4], 101% (active). The figures for the inhibition in test [2] and in test [3] were 2% and 3%, respectively. In addition, the result in test [5], in test [6], in test [7] and in test [8] was inactive.

Consider `O=C(Nc1nc(-c2ccccn2)cs1)c1ccc(S(=O)(=O)N2CCc3ccccc32)cc1`, for which the growth inhibition in test [1] is 15%; in test [4] it was 89% (active). For the same molecule, the inhibition in test [2] is 47%; in test [3], 2%. Further, the outcome in test [5], in test [6], in test [7] and in test [8] was inactive.

As for `O=C(Nc1cccc(-c2csc(-c3ccccc3)n2)c1)c1cccs1`, the growth inhibition in test [1] is 71% (active); in test [4] it was 89% (active). Besides, the inhibition was 0% in test [2] and 2% in test [3]. Further, the outcome in test [5], in test [6], in test [7] and in test [8] was inactive.
